Data as given in PubChem BioAssay AID488969 (Vanderbilt High Throughput Screening Facility, 2010).
In all, about 110,000 compounds were measured (“z-score”: median about -0.1, highest 2% from about 2 on). This is one part of a sample in which the highest values are shown more often than they occur. The source made the active and inactive calls.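 How the source made its calls: active means z-score in the third read window above 3 or below -3; inactive means the rest.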

Each molecule was assayed against Metabotropic glutamate receptor 8 (Rattus norvegicus) (UniProt P70579) (assay: rat mGluR8 modulators via GIRK flux, primary screen, cell-based, thallium flux, HTS (AID 488969)). Settings: HEK293 rat mGluR8, GIRK (G protein-gated inwardly rectifying potassium channel) thallium flux, FluoZin2; at 10 µM; stronger effect = higher value; submaximal glutamate (EC20) added with thallium.
Chain of Metabotropic glutamate receptor 8 (Rattus norvegicus) (P70579 whole entry, looked up): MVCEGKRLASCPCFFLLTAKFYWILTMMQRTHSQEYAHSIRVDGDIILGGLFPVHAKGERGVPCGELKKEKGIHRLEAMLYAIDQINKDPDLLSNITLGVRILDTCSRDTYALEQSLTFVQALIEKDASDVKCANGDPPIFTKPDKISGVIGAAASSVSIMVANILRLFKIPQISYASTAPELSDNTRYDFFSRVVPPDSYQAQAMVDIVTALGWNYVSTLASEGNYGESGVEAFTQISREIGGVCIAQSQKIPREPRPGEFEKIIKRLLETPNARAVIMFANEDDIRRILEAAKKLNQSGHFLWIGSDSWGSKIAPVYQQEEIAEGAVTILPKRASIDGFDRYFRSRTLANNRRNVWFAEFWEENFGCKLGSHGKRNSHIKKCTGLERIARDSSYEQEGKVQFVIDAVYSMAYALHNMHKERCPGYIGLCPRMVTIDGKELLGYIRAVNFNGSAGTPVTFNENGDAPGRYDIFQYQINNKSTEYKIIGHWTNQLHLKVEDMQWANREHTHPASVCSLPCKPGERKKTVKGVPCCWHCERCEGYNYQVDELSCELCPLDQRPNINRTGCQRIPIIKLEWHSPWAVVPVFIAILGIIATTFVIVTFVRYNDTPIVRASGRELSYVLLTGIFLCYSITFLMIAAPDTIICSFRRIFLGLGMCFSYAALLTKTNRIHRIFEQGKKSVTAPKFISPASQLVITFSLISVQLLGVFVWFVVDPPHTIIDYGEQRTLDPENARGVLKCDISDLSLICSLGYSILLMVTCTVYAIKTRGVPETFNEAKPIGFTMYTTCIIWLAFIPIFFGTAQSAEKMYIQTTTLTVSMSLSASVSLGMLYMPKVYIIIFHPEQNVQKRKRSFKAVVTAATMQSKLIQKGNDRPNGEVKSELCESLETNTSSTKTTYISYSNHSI

Compound	z-score
COc1cc(CNC2CCCC2)cc(Cl)c1OCc1ccc(F)cc1	-0.271
Cc1ccc(C)c(NC(=S)N=Nc2c(O)n(C)c3ccc(S(=O)(=O)N4CCOCC4)cc23)c1	4.13 (active)
COc1ccc(CCn2c(N)c(S(=O)(=O)c3cccs3)c3nc4ccccc4nc32)cc1OC	-0.349
O=C(Nc1ncc2c(n1)-c1ccccc1CC2)c1cccc(Cl)c1	-0.891
CN(CP(=O)(O)CN(C)S(C)(=O)=O)S(C)(=O)=O	0.00353
CCOC(=O)C(Cc1ccccc1)NC(C)=O (stereo not given)	-0.16
CCN(CC)C(=O)CSc1ncnc2c1cnn2Cc1ccccc1	0.13
Cc1ccsc1/C=C1/SC(N2CC(C)OC(C)C2)=NC1=O (stereo not given)	-0.238
O=C(COC(=O)CCCSc1nc2ccccc2[nH]1)NC(=O)NC1CCCC1	-0.664
CCOC(=O)c1c(-c2ccc(C)o2)csc1NC(=O)CN(C)CC(=O)Nc1ccc(C)cc1	-0.104
Cc1nc(Nc2ccc(F)cc2)[nH]c(=O)c1CCC(C)C	-0.00139
Cc1cccc(-n2ncc3c(NCCc4ccc(S(N)(=O)=O)cc4)ncnc32)c1	8.89 (active)
O=S(=O)(c1ccc(Nc2ccc3c(c2)OCO3)nc1)N1CCOCC1	2.28
CC(=O)c1c(C)[nH]c(C(=O)OCC(=O)Nc2cccc(S(=O)(=O)N3CCCC3)c2)c1C	0.16
CC(C)NC(=S)NC(=O)c1ccc(Cl)cc1Cl	13.8 (active)
Cc1c(Cl)cccc1NC(=S)N1CCN(Cc2ccc3c(c2)OCO3)CC1	0.334
O=C(COC(=O)CCC1CCCC1)Nc1ccccc1Sc1ccccc1	-0.2
Cc1cc(C)c2oc(-c3cccc(NC(=O)c4ccc(F)cc4)c3)nc2c1	-0.0725

Compound	z-score
CC(C)(C)NS(=O)(=O)c1ccc2c(c1)oc(=O)c1cc(S(=O)(=O)NC(C)(C)C)ccc12	-0.0322
Cc1ccc2ccc(S(=O)(=O)n3nc(C)cc3C)cc2c1	-0.75
O=C(N/N=C\c1ccc(Cl)cc1Cl)c1sccc1-n1cccc1	-0.203
O=C(COc1ccccc1Cl)NC(=S)N1CCc2ccccc21	12.1 (active)
COc1cc(C(=S)N2CCCC2)ccc1O	0.115
O=c1c2ccccc2[nH]c(=S)n1Cc1cccs1	2.21
O=C(CCSCc1ccc(Cl)cc1)NCCc1ccccc1	-0.0466
COc1ccc(C(=O)Nc2cc(OC)c(NC(=O)c3ccco3)cc2OC)cc1	-0.196
O=C1N=C(N2CCN(c3cccc4ccccc34)CC2)S/C1=C/c1cccs1	-0.0125
Nc1nc2c(F)cccc2s1	-0.0918
Cc1ccc(C(=O)NC(=S)Nc2ccc(Oc3ccc(Cl)cc3)cc2)cc1	0.157
CC12C(=O)N(c3cccc4cccnc34)C(=O)C1C1C=CC2C1 (stereo not given)	0.818
Cc1cccc(NC(=S)NC(=O)CCc2ccccc2)c1	2.74
COc1ccc(NC2=NC(=S)N(c3cccc(C)c3)C23CCCCC3)cc1	1.22
C=CCn1c(SCC(=O)c2ccc(Cl)s2)nc2ccccc2c1=O	-0.205
Cc1ccc2nc3sc(C(=O)N4CCCc5ccccc54)c(N)c3cc2c1	0.484
Cc1nnc(SCC(=O)NN2C(=O)NC3(CCCCC3)C2=O)s1	-0.0833
